Compound activity: PubChem BioAssay, National Center for Advancing Translational Sciences (NCATS)
Compounds with a hit are over-represented: about 6.1% of the library has one in this group of screens.
TSHR agonist – activates the human thyroid stimulating hormone receptor | Potency, µM (highest dose often 57.1 µM), inactives show at the top dose activation, hits mostly activators | HEK293-CNG-TSHR cells (CNG channel as cAMP sensor), membrane potential dye, cAMP | AID 926 | actives 0.48% (n = 73,000) | P16473; active = well fitted activation curve with a large enough effect in the main read-out, with a control signal flat, not every such curve was filed as active; inconclusive = small, poorly fitted or top-dose-only effect, or a change in a side signal; inactive = no such curve, though single readings can be large or run the other way; % of control where 0% means no effect;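 note: the control signal comes from parental cells without the receptor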
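HEK 293 cells stably expressing TSHR and a cAMP-gated CNG channel; parental CNG-only cells as counterscreen. Cells preloaded 60 min with membrane potential dye plus 100 uM RO 20-1724, then compound 30 min; fluorescence read at 590 nm.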
ERK AVP block – inhibitors of vasopressin-stimulated ERK signaling pathway; HEK293-V1b, vasopressin-stimulated pERK AlphaScreen; Potency, µM (titrated, usually from 57.5 µM), without a hit: top-dose activity, negative = inhibition, actives largely listed as inhibitors; actives 0.99% (n = 72,000); AID 995; note: % is set by controls: 0 for no effect and ±100 for the full control effect; nearly all actives have a fitted effect of over 55% in size
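qHTS, compounds titrated on V1b-expressing HEK293 cells. Preincubation 30 min at 37C, vasopressin 25 nM for 5 min, lysis 10 min, bead incubation 5 hr at room temperature.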
PK Bst – pyruvate kinase (B. stearothermophilus) modulation | purified pyruvate kinase, luminescence ATP production; ribose 5-phosphate activator present at AC10 | Potency, µM | actives 1.2% (n = 51,000) | AID 361; in the data active = potency below about 11 µM; inconclusive = mostly about 12 µM to 25 µM;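 the screen sought inhibitors and activators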;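 note: scaled between full activation by ribose 5 phosphate and full inhibition by luteolin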
Luciferase inh – blocks Photinus pyralis firefly luciferase activity. purified firefly luciferase, luminescence, 8 min. Potency, µM (top dose mostly 57.1 µM), for inactives: top-dose activity change, negative = inhibition, hits mostly inhibitors. actives 2.2% (n = 72,000). AID 411; note: % is set by controls: 0 for no effect and ±100 for the full control effect; nearly all actives have a fitted effect of over 40% in size
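Substrate buffer containing 10 uM ATP (pH 7.2 imidazole, Mg2+, KCl, detergent, BSA) is dispensed, compound pinned in, then luciferase/luciferin detector mix added. After 8 min at ambient temperature, light output is measured.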
GBA activity – alters purified human glucocerebrosidase activity. Potency, µM. purified enzyme, resorufin glucoside fluorescence (screen aimed at inhibitors), 20 min. AID 360. P04062. actives 1.1% (n = 48,000); in the data active = potency below about 15 µM; inconclusive = mostly about 16 µM to 33 µM;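 note: the screen sought inhibitors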
Target sequence (P04062 whole entry, looked up): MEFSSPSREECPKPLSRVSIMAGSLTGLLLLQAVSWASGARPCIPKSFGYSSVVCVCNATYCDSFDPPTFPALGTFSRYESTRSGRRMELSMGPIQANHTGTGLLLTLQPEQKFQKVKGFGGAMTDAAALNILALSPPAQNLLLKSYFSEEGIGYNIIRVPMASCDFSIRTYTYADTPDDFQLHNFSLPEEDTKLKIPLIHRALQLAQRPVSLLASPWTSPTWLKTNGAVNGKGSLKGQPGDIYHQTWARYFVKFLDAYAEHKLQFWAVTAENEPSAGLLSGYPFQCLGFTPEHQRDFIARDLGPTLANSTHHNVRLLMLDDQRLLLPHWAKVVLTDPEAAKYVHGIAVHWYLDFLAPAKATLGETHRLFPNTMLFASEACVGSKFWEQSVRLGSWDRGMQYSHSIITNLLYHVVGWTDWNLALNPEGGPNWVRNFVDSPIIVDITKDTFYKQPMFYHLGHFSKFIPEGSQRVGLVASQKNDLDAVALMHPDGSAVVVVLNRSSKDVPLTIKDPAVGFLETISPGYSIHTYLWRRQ
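Normal human glucocerebrosidase (0.2 nM final) was assayed with resorufin β-D-glucopyranoside (30 uM final) in 50mM citric acid/KH2PO4, 10mM sodium taurocholate, 0.01% tween-20, pH 5.9. Compounds were titrated; fluorescence (Ex 548, Em 600) read after 20 min at RT.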
HEK293 cAMP cs – parental HEK293 cAMP activation (counter-screen). parental HEK293 CNG cAMP sensor, membrane potential fluorescence. Potency, µM (highest dose often 57.1 µM), for the others: at the top dose activation, hits mostly activators. actives 2.5% (n = 73,000). AID 938; note: % of control where 0% means no effect; nearly all actives have a fitted effect of over 55% in size
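Parental HEK 293 cells stably expressing a modified CNG channel (no TSHR) report cAMP rise as membrane depolarization. Membrane potential dye with 100 uM RO 20-1724 was loaded for 60 min at room temperature, then compound added for 30 min; fluorescence read at 590 nm.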
* marks the source's active call; other numbers are inactive results; [ ] = dose if it differs, or a comment. Unless noted, calls come from the whole dose curve; as a rule, active = well fitted curve in the direction sought with a large enough effect; inconclusive = small, poorly fitted or top-dose-only effect, or another doubt; inactive = no such curve, though single readings can be large; an effect the other way counts as inactive or inconclusive. Potency is the fitted concentration of half-maximal effect.

What do the screens show for `O=C(CN1CCN(c2ccccn2)CC1)Nc1ccc2ccccc2c1`?
TSHR agonist: inconclusive; ERK AVP block: -7%; PK Bst: >57; Luciferase inh: 40µM*; GBA activity: >77; HEK293 cAMP cs: inconclusive

What do the screens show for `CN(Cc1ccco1)c1ncnc2ccc(-c3cccc(NS(C)(=O)=O)c3)cc12`?
TSHR agonist: inconclusive; ERK AVP block: inconclusive; Luciferase inh: -1%[2.29 µM]; HEK293 cAMP cs: inconclusive

What do the screens show for `COC(=O)COc1ccc(S(=O)(=O)Nc2ccc3c(c2)OCCO3)cc1Cl`?
TSHR agonist: 4%; ERK AVP block: -28%; PK Bst: >57; Luciferase inh: 5%; GBA activity: 14*; HEK293 cAMP cs: 6%

Results for CCn1c(SCC(=O)N2CCCC2)nc2c1c(=O)n(C)c(=O)n2C ?
TSHR agonist: -1%; ERK AVP block: 20µM*; PK Bst: >57; Luciferase inh: 1%; GBA activity: >77; HEK293 cAMP cs: 1%

How did CCOC(=O)c1ccccc1NC(=O)CSc1nnc(COc2ccccc2)n1CC do in these assays?
TSHR agonist: inconclusive; ERK AVP block: -17%; PK Bst: >57; Luciferase inh: 3%; GBA activity: >77; HEK293 cAMP cs: 16µM*

Results for CCCNC(=O)OC[C@@H]1O[C@H](CCO/N=C(\C)CCN2CCc3nc(-c4ccccc4)c(-c4ccccc4)cc3C2)C=C[C@@H]1Oc1ccc(OC)cc1 ?
TSHR agonist: -5%[11.4 µM]; ERK AVP block: -2%[11.5 µM]; Luciferase inh: 0%[11.4 µM]; HEK293 cAMP cs: 2%[11.4 µM]

Results for O=C(O)c1ccc(S(=O)(=O)c2ccc3c(c2)C(=O)N(Cc2ccco2)C3=O)cc1 ?
TSHR agonist: 32µM*; ERK AVP block: -22%; PK Bst: >57; Luciferase inh: 0%; GBA activity: >77; HEK293 cAMP cs: 17%

What do the screens show for `CCn1c(C)nc2cc(-c3nc4n(n3)Cc3ccccc3-4)ccc21`?
TSHR agonist: 0%; ERK AVP block: 5%; PK Bst: 0.095*; Luciferase inh: 0.05µM*; HEK293 cAMP cs: -5%

How did CCOc1ncccc1C(=O)Nc1ccc(Cl)cc1 do in these assays?
TSHR agonist: inconclusive; ERK AVP block: 4%; PK Bst: 3.8*; Luciferase inh: 0%; GBA activity: >77; HEK293 cAMP cs: inconclusive

Results for CCOc1ccc2[nH]c(=O)c(C(c3nnnn3C3CCCCC3)N3CCN(C)CC3)cc2c1 (stereo not given) ?
TSHR agonist: 3%; ERK AVP block: -10%; PK Bst: >57; Luciferase inh: 0%; HEK293 cAMP cs: 8%

Results for CC1N(C)c2cc(NC(=O)c3ccco3)ccc2C1(C)C (stereo not given) ?
TSHR agonist: -1%; ERK AVP block: -21%; Luciferase inh: 16µM*; HEK293 cAMP cs: 15%

Results for Cc1ccc2c(c1)C(N1CCCC1=O)CC(c1ccco1)N2 (stereo not given) ?
TSHR agonist: 4%; ERK AVP block: -12%; PK Bst: inconclusive; Luciferase inh: 10µM*; GBA activity: >77; HEK293 cAMP cs: 6%

Results for CN(C)c1ccc2c(c1)OC(N)=C(C#N)C2c1cccc(F)c1 (stereo not given) ?
TSHR agonist: inconclusive; ERK AVP block: inconclusive; Luciferase inh: -7%; HEK293 cAMP cs: 32µM*

What do the screens show for `O=C(c1ccncc1)N1CCC2(CC1)CCN(c1ccccn1)CC2`?
TSHR agonist: inconclusive; ERK AVP block: inconclusive; Luciferase inh: -3%[11.4 µM]; HEK293 cAMP cs: inconclusive

How did CCOC(=O)C1CCN(C(C(=O)Nc2ccc3c(c2)OCCO3)c2ccccc2)CC1 (stereo not given) do in these assays?
TSHR agonist: inconclusive; ERK AVP block: 15%; PK Bst: >57; Luciferase inh: 2%; GBA activity: >77; HEK293 cAMP cs: 13µM*

Results for CCOc1ccc(/C(=N\O)C(C)NO)cc1 (stereo not given) ?
TSHR agonist: -11%; ERK AVP block: -13%; Luciferase inh: 2%; HEK293 cAMP cs: 1%

How did COc1ccc(OC)c(NC(=O)C2CCCC2)c1 do in these assays?
TSHR agonist: -12%; ERK AVP block: -18%; PK Bst: >57; Luciferase inh: -1%; GBA activity: >77; HEK293 cAMP cs: 2%

How did COc1ccc(N(CC(=O)NC2CCCC2)C(=O)Cn2nnc(-c3ccc(C)cc3)n2)cc1 do in these assays?
TSHR agonist: 9%; ERK AVP block: -8%; PK Bst: >57; Luciferase inh: 0%; GBA activity: inconclusive; HEK293 cAMP cs: 8%

Results for CSc1nc(C)c(C(=O)Nc2ccccc2)c(C)c1C#N ?
TSHR agonist: inconclusive; ERK AVP block: 25%; PK Bst: >57; Luciferase inh: 3%; GBA activity: >77; HEK293 cAMP cs: 25µM*

What do the screens show for `O[Si@](CCCN1CCCCC1)(c1ccc(F)cc1)C1CCCCC1`?
TSHR agonist: inconclusive; ERK AVP block: 23%; Luciferase inh: 3%; HEK293 cAMP cs: inconclusive

What do the screens show for `Cc1cc(N2CCN(c3ccccn3)CC2)n2c(nc3ccccc32)c1C#N`?
TSHR agonist: inconclusive; ERK AVP block: -14%; PK Bst: >57; Luciferase inh: 2%; GBA activity: >77; HEK293 cAMP cs: 2µM*

How did c1ccc(CN2CCC3(CC2)SSC2(CCN(Cc4ccccc4)CC2)SS3)cc1 do in these assays?
TSHR agonist: 3%[11.4 µM]; ERK AVP block: 3%[11.5 µM]; Luciferase inh: 0%[11.4 µM]; HEK293 cAMP cs: -5%[11.4 µM]

Results for Cn1c(SCC(=O)c2ccc3c(c2)OCO3)nnc1C1COc2ccccc2O1 (stereo not given) ?
TSHR agonist: 9%; ERK AVP block: 21%; PK Bst: >57; Luciferase inh: 0%; HEK293 cAMP cs: 26%

How did CCc1cc2c(nc1CC)CCN(CC/C(C)=N/O[C@@H](C)CN1CCCc3nc(C)c(C)cc31)C2 do in these assays?
TSHR agonist: 19%[11.4 µM]; ERK AVP block: 19%[11.5 µM]; Luciferase inh: 0%[11.4 µM]; HEK293 cAMP cs: 30%[11.4 µM]

How did COCCn1c(=O)c(-c2ccccc2)nc2cnc(Oc3ccc(OC)cc3)nc21 do in these assays?
TSHR agonist: inconclusive; ERK AVP block: inconclusive; Luciferase inh: 1%[11.4 µM]; HEK293 cAMP cs: inconclusive

How did CN(Cc1ccccc1)C(=O)CSc1nc2ccccc2c(=O)n1Cc1ccco1 do in these assays?
TSHR agonist: inconclusive; ERK AVP block: -10%; PK Bst: >57; Luciferase inh: 1%; GBA activity: inconclusive; HEK293 cAMP cs: 25µM*

What do the screens show for `Cc1ccc(Cn2nnc3c(=O)n(Cc4cc(C)ccc4C)cnc32)cc1`?
TSHR agonist: inconclusive; ERK AVP block: -18%; PK Bst: >57; Luciferase inh: -2%; GBA activity: >77; HEK293 cAMP cs: 3.2µM*

What do the screens show for `CC(=O)OC[C@H]1O[C@@H](O/N=C(\C)CCN2CCc3nc(-c4ccccc4)c(-c4ccccc4)cc3C2)[C@H](OC(C)=O)[C@@H](OC(C)=O)[C@H]1OC(C)=O`?
TSHR agonist: -2%[11.4 µM]; ERK AVP block: 8%[11.5 µM]; Luciferase inh: 0%[11.4 µM]; HEK293 cAMP cs: -6%[11.4 µM]

Results for Cc1nn(-c2nc3ccccc3[nH]2)c(N)c1-c1ccccc1 ?
TSHR agonist: 14%; ERK AVP block: -16%; PK Bst: 2.9*; Luciferase inh: 7.9µM*; GBA activity: >77; HEK293 cAMP cs: -6%
